High-throughput results as filed in PubChem BioAssay.
Most compounds without a hit are left out; they make up all but 1.9% or so of the library.
Pin1 inh: blocks the human prolyl isomerase Pin1. Q13526. Pin1 FP peptide displacement, HiFluor488, 10 min. Potency, µM (titrated, usually from 115 µM), for inactives: at the top dose activity, negative = inhibition, hits mostly inhibitors. 390,000 compounds, 0.009% hits; active means well fitted inhibition curve with a large enough effect in the polarisation, with a control signal flat, not every such curve was filed as active; inconclusive means small, poorly fitted or top-dose-only effect, or effect the other way, or a change in a side signal; inactive means no such curve, though single readings can be large or run the other way; the % refers to the polarisation; further: potency means the concentration at half of the fitted maximal effect; on the % scale 0 is the no-effect control and ±100 the full control effect
PKM2 activator: activators of human pyruvate kinase M2 | P14618 | purified PKM2, Kinase-Glo ATP luminescence, activation; response scale: 0% is enzyme alone, no compound | Potency, µM (titrated, usually from 57.5 µM), for the others: at the top dose activation, usual class: activators | 260,000 compounds, 0.34% hits | AID 1631; further: potency means the concentration at half of the fitted maximal effect; on the % scale 0 is the no-effect control and ±100 the full control effect; nearly all actives have a fitted effect of over 55% in size
Target sequence (P14618 whole entry, looked up): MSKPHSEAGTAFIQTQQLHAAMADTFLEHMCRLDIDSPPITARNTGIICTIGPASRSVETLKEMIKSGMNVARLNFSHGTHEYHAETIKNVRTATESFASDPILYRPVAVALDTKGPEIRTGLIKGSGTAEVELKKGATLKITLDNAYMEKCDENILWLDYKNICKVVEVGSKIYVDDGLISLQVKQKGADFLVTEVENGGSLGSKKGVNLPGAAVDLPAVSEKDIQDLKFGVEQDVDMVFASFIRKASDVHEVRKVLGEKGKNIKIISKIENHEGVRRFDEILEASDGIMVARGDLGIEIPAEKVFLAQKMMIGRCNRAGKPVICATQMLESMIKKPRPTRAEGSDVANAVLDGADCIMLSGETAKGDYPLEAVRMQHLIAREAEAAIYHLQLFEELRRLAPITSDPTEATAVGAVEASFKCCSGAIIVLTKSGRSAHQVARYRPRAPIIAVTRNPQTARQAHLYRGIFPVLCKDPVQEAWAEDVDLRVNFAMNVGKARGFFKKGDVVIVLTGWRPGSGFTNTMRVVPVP
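hPK-M2, >95% pure; 0.1 mM ADP / 0.5 mM PEP final; imidazole pH7.2 buffer w/ 7 mM MgCl2, 50 mM KCl; 1 h RT; Kinase-Glo lum. Intermediate enzyme activity for dual inhibitor/activator qHTS.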
IL2 activator: activators of IL-2; IL-2 activation reporter assay, cell-based qHTS; stimulated with anti-CD3/CD4/CD28 beads; in transgenic mouse T cells; activation, % (series mostly up to about 46 µM); 360,000 compounds, 0.065% hits; AID 652025; in the data active means activation above about 50%; inconclusive means mostly about 30% to 49%; further: 0% is about no effect
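Unstimulated transgenic mouse T cells; 60-min compound exposure; bead-based TCR/CD4/CD28 stimulation; 18 h culture, 37 degrees C; dual fluorescence (EGFP, DsRed) plate cytometry.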
ClpP mod: qHTS Assay for Activators of ClpP. ATP-dependent Clp protease proteolytic subunit (Bacillus subtilis (strain 168)), P80244. purified B. subtilis ClpP, FRET peptide cleavage, 20 min. Potency, µM (top dose mostly 57.5 µM), without a hit: at the highest dose activity change, negative = active. 340,000 compounds, 1.9% hits. AID 651965, 2013; active means well fitted falling curve with a large enough effect; inconclusive means small, poorly fitted or top-dose-only effect; inactive means no such curve, though single readings can be large or run the other way; further: potency means the concentration at half of the fitted maximal effect; the source files actives as falling curves though it sought activators and does not explain the sign; nearly all actives have a fitted effect of over 65% in size
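FRET quenching reversal measured ClpP activation: 10 microg/mL B. subtilis ClpP at pH 8 with the FRET-FV decapeptide, read at 430 nm after 320 nm excitation. The 20-min minus 0-min signal was scaled between DMSO/no-enzyme wells and ADEP (5.8 microM final).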
USP2a inh: blocks human ubiquitin-specific protease USP2a; USP2 core, Ub-CHOP2 coupled fluorogenic reporter, 485/531; 330,000 compounds, 0.01% hits; Potency, µM (series often up to 38.3 µM), for the others: at the top dose activity change, negative = inhibition, actives largely listed as inhibitors; O75604;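 further: potency means the concentration at half of the fitted maximal effect; plate controls were DMSO wells for no effect and full inhibition by NEM control for full effect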
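Cell-free coupled assay: 10nM USP2 core preincubated 30min RT with compound in Tris-HCl pH 8.0/CaCl2/CHAPS buffer, then 25nM Ub-CHOP2 and 25nM reporter substrate; fluorescence (Ex 485/Em 531) read after 60min RT, normalized to NEM inhibition, concentration-response curves fitted.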
a7 integrin act: integrin-mediated muscular dystrophy alleviation activation | alpha7betagal myoblasts, beta-gal FDG fluorescence, 48 h | Potency, µM (highest dose often 38.3 µM), inactives show at the highest dose activation, hits mostly activators | 350,000 compounds, 0.064% hits | AID 624291;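 further: potency means the concentration at half of the fitted maximal effect; 100% = response of the positive control SU9516; nearly all actives have a fitted effect of over 60% in size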
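alpha7betagal+/- myoblasts (passage 13, 250/well) treated 48 h at 37C with compounds at 1:260 dilution of DMSO stock. Lysed, then beta-galactosidase activity read as FDG fluorescence (ex 480/em 540) after 30 min, with pre-read for autofluorescence.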
Active calls of the source: *; ? = inconclusive; · = not tested or not shown; ! = a repeat was not active; [ ] = remark or other dose. Unless noted, the call rests on the fitted dose curve; in most records, active means well fitted curve in the direction sought with a large enough effect; inconclusive means small, poorly fitted or top-dose-only effect, or another doubt; inactive means no such curve, though single readings can be large; an effect the other way counts as inactive or inconclusive.

SMILES	Pin1 inh	PKM2 activator	IL2 activator	ClpP mod	USP2a inh	a7 integrin act
CC1=C(C(=O)OC2CCCCC2)C(c2ccc(C)o2)C2=C(CCCC2=O)N1 (stereo not given)	4.7%	6.9%	-0.2	?	-9.3%	-15.9%
Cn1ccc(C(=O)Nc2cccnc2Cl)n1	-5.1%	-4.2%	-3.9	-0.1%	-0.5%	10µM*
COc1cc(/C=C2\C=Cc3ccccc32)cc(OC)c1OC	·	·	·	0.0%	·	·
O=C(O)c1ccc2cccc(Cl)c2c1O	-0.7%	-21.3%	-1.8	17.8µM*	-0.3%	20.5%
CC12CCC=CC1C(c1ccc3ccccc3c1C=Cc1ccccc1)N(Cc1ccccc1)C2=O (stereo not given)	9.5%	·	·	·	·	·
CCc1ccc(NS(=O)(=O)c2ccc3[nH]cc(C(=O)N(C)Cc4ccco4)c(=O)c3c2)cc1	-2.5%	-6.2%	0.5	-27.8%	0.5%	-8.0%
CCOC(=O)c1c(C)[nH]c(C)c1S(=O)(=O)NCC(=O)Nc1cccc(SC)c1	0.5%	·	·	-2.0%	·	·
CC1CCCN(Cc2c(O)ccc3c4c(c(=O)oc23)CCCC4)C1 (stereo not given)	4.1%	2.0%	-0.8	3.4%	4.4%	-15.8%
O=C(C[N+]12CCCc3cccc(c31)CCC2)c1ccc2ccc3cccc4ccc1c2c34	·	·	·	4.1%	·	·
S=C(NCCCc1cnc[nH]1)NCCCN(Cc1ccc(Cl)cc1)c1ncc(Br)cn1	4.5%	·	·	-11.6%	·	·
COc1ccc2oc(C(=O)Nc3nc4ccc(S(C)(=O)=O)cc4s3)c(C)c2c1	4.5%	·	-0.9	15.8µM*	1.6%	-0.7%
Cc1cc(OCC(=O)NC(C)C)ccc1Cl	-7.6%	9.7%	-2.6	·	4.0%	3.98µM*
CC(=O)c1cc(NC(=O)c2cccc(C(F)(F)F)c2)c(=O)oc1C	3.2%	?	-0.6	·	-0.4%	-54.7%
CC(=O)C[C@H]1c2cc(F)cc(F)c2S(=O)(=O)N1C1CCN(Cc2ccccc2)CC1	·	·	·	-0.3%	·	·
CC1CN(C(=S)Nc2ccc(SC(F)F)cc2)CC(C)O1 (stereo not given)	3.0%	-4.3%	-1.9	·	0.6%	8.4%
O=C(COC(=O)Cn1cnc2ccccc21)Nc1cccc([N+](=O)[O-])c1	1.1%	6.6%	0.4	·	-3.0%	11.2µM*
CC(=O)Nc1ccc(/C=N/OCC(=O)Nc2ccc(C)cc2)cc1	4.0%	3.5%	-2.8	0.4%	1.7%	11.5%
COc1ccc(-c2nc(-c3ccccc3)c(-c3ccc(O)cc3)[nH]2)cc1	-10.5%	·	·	5.01µM*	·	·
CCOc1ccc2nc(NC3=NC(c4ccc(OC)cc4)CC(=O)N3)nc(C)c2c1 (stereo not given)	82.7%	-13.9%	-2.1	31.6µM*	-4.2%	-53.7%
Cc1nn(-c2ccccc2)c(N2CCCC2)c1/C=N/NC(=S)Nc1ccccc1C(F)(F)F	4.3%	-3.7%	-1.0	-25.0%	-6.1%	-11.5%
COc1ccc(OC)c(CCNC(=O)c2cc3cccc4c3n2CC(C)S4)c1 (stereo not given)	8.5%	·	·	31.6µM*	·	·
CCn1nc(C)c(/C=N/NC(=O)c2ccoc2C)c1C	1.1%	-29.4%	-0.6	15.8µM*	-0.6%	20.8%
O=[N+]([O-])c1ccc(O)c(-c2nn[nH]n2)c1	·	1.7%	0.8	25.1µM*	2.8%	7.8%
CCOC(=O)NC(=O)COC(=O)c1ccc(Sc2ncn[nH]2)c([N+](=O)[O-])c1	5.9%	4.8%	0.4	15.8µM*	1.2%	?
CCOc1ccc(NC(=O)Cn2c(=O)n(Cc3nc(-c4ccccc4)no3)c(=O)c3cc4c(cc32)OCO4)cc1	13.4%	·	·	25.1µM*	·	·
Cc1ccc(N2CCN(S(=O)(=O)c3ccc4c(c3)CC(=O)N4)CC2)cc1	21.3%[230 µM]	·	·	·	·	·
CNS(=O)(=O)c1cc2c3c(cccc3c1)C(=O)NC2=O	-18.0%	12.6µM*	-2.8	-9.3%	1.4%	12.1%
O=C(O)c1cc(-c2ccc(Cl)s2)nc2ccccc12	1.6%	0.2%	2.6	·	2.9%	8.2%
NNC(=O)c1sc2cc(C(F)(F)F)cnc2c1-c1cccs1	1.0%	-0.2%	0.0	·	1.4%	7.7%
NC(=O)COC(=O)c1ccccc1OCC(=O)Nc1ccc(Br)cc1	·	·	·	-1.9%	·	·
